Compound activity as filed in PubChem.
aSyn rescue: inhibitors of alpha-synuclein toxicity in yeast; 0.14% of 370,000 active; Yeast expressing alpha-synuclein, growth rescue, BacTiter-Glo, 24 h; Potency, µM (top dose mostly 46.1 µM), for inactives: at the highest dose growth rescue (activation), actives largely listed as activators; further: % of control where 0% means no effect; nearly all actives have a fitted effect of over 65% in size
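Galactose-induced alpha-syn yeast (OD600=0.02, raffinose-pregrown) + pinned cpd, 24 hr, 30 deg C; growth by BacTiter-Glo luminescence. Growth restoration scores as activation.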
Rango dissoc inh: inhibitors of RanGTP-induced Rango-importin beta complex dissociation. Biochemical FRET Rango-importin beta, RanGTP-induced dissociation. AID 540253. Potency, µM (doses to about 46.1 µM), for inactives: top-dose activity change, negative = inhibition. 0.071% of 340,000 active. O95149+P62826; calls by dose curve; further: % of control where 0% means no effect; nearly all actives have a fitted effect of over 45% in size
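Rango (0.1 uM)–importin beta (0.25 uM) complex; RanGTP-RCC1 trigger; 45 min RT; CFP/YFP FRET read.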
TDP-43 yeast inh: inhibitors of TDP-43 toxicity in yeast | TDP-43 expressing yeast growth rescue, BacTiter-Glo, 24 h | Potency, µM (titrated, usually from 46.1 µM), without a hit: at the highest dose growth rescue (activation), usual class: activators | 1.8% of 410,000 active; further: % of control where 0% means no effect; nearly all actives have a fitted effect of over 50% in size
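Yeast cells expressing TDP-43 under galactose induction are exposed to compounds for 24 hr at 30 deg C. BacTiter-Glo luminescence measures growth, so protective compounds score as activators.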
ASM inhibitor: blocks human secretory acid sphingomyelinase; P17405; placental ASM, HMU-PC fluorogenic substrate, 60 min; Potency, µM (titrated, usually from 57.5 µM), inactives show at the top dose activity change, negative = inhibition, actives largely listed as inhibitors; 0.006% of 340,000 active
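Fluorogenic HMU-PC substrate (9 uM final) is turned over by placental ASM in 60 min at 37 C after a 10 min compound preincubation. Reaction ended by alkaline stop (pH 10), with fluorescence read at 386/447 nm.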
Rango-impB inh: prevents formation of the Rango-importin beta complex. Q14974. Rango CFP/YFP FRET sensor + importin beta, 45 min. Potency, µM (top dose mostly 92.2 µM), inactives show at the top dose inhibition of complex formation. 0.031% of 340,000 active. AID 540263; calls by dose curve;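 further: 0% = DMSO wells and 100% = buffer wells lacking importin beta; nearly all actives have a fitted effect of over 15% in size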
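FRET biosensor Rango (snurportin 1 IBB between N-terminal EYFP and C-terminal Cerulean), 50 nM in PBS/1 mM DTT/0.02% Tween-20/0.1% BSA, preincubated 5 min RT with compound; 0.125 microM importin beta added, 45 min RT, CFP/YFP FRET ratio read.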
Abeta rescue: compounds reversing amyloid beta toxicity in yeast; yeast expressing A-beta42, growth rescue, OD600, 48 h; response scale: 0% DMSO, 100% iron-clioquinol control; Potency, µM (titrated, usually from 46.1 µM), usual class: activators; 0.063% of 410,000 active; further: nearly all actives have a fitted effect of over 55% in size
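Growth rescue measured by 600 nm absorbance after 48 h yeast culture at 30 C with compound. Values normalized between DMSO and an equimolar ferric chloride plus clioquinol control.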
Starred values were filed as active, the others as inactive; i = inactive; ? = inconclusive; . = no result shown; ! = a repeat was not active; [ ] = another dose, or the depositor's remark. A selection: hits, their analogues and other compounds. The true share with any hit is near 2%. Unless noted, the call rests on the fitted dose curve; in most records, active means well fitted curve in the direction sought with a large enough effect; inconclusive means small, poorly fitted or top-dose-only effect, or another doubt; inactive means no such curve, though single readings can be large; an effect the other way counts as inactive or inconclusive. Potency means the concentration at half of the fitted maximal effect.

SMILES	aSyn rescue	Rango dissoc inh	TDP-43 yeast inh	ASM inhibitor	Rango-impB inh	Abeta rescue
CC(Oc1cccc(Cl)c1)C(=O)Nc1nc(-c2ccccn2)cs1 (stereo not given)	4.5µM*	-17%	-39%	-2%	-2%	?
O=C(CSc1nc(Cc2ccccc2)nc2ccccc12)c1ccc2c(c1)OCCO2	0%	-11%	-16%	2%	?	i
O=C1CCCN1CCCNS(=O)(=O)c1ccccc1	?	1%	1.1µM*	2%	1%	i
CCOC(=O)c1ccc(NC(=O)CCc2nc3cccnc3n2Cc2cccs2)cc1	.	.	0%	.	.	i
O=[N+]([O-])c1ccc(N2CCCC2)cc1N1CCCC1	2%	-1%	16µM*	-22%	0%	i
O=C(Nc1cccnc1)c1ccc(COc2ccccc2Cl)o1	-2%	11%	?	-1%	2%	?
COc1cccc(S(=O)(=O)Nc2noc3ccccc23)c1	0%	1%	?	2%	-2%	i
Cc1ccc(-c2nc3ccc(Br)cn3c2Cc2ccccc2)cc1	3%	.	5%	.	.	i
Nc1cc(N2CCCC2)c(Cl)cc1[N+](=O)[O-]	16%	21%	11µM*	?	3%	i
CCOC(=O)c1cnc2ccc(OC)cc2c1Nc1ccc(OCc2ccccc2Cl)cc1	.	.	20µM*	.	.	i
CC(=O)c1ccccc1OC(=O)c1ccc(-c2ccccc2)cc1	-16%	-8%	25µM*	41%	0%	i
COc1ccc(-c2cc(NC=O)c3ncc(-c4cccc(OC)c4)n3c2)cc1	-16%	.	10µM*	.	.	i
CCCC(=O)NCC(c1ccc2c(c1)OCO2)N1CCOCC1 (stereo not given)	.	.	4%	.	.	i
CCOCCCNc1ncnc2c1cnn2-c1ccc(C)c(C)c1	.	.	11µM*	.	.	i
Oc1ccccc1-c1n[nH]c(-c2ccccc2O)n1	5%	1%	-19%	-1%	-3%	i
Cc1cccc(-n2ccnc2SCC(=O)Nc2cccc3ccccc23)c1	11%	.	22µM*	.	.	i
Cc1cc(C)cc(Nc2nc3ccc(C)cc3n3cnnc23)c1	-8%	-10%	-6%	-4%	1%	i
Cn1c2ccccc2c2cc(/C=N/NC(=O)c3cc(O)cc(O)c3)ccc21	4%	7%	13%	-7%	0%	i
CC(NCCN(C)C)C1CCC2C3CCc4cc(O)ccc4C3CCC12C (stereo not given)	-1%	-10%	0.32µM*	2%	0%	i
Cc1ccc(-n2nc3c(=O)n(CC(=O)NC(C)C)nc(C)c3c2C)cc1	.	.	17%	.	.	i
COC(=O)c1ccc(Nc2nc(-c3ccc(C)cc3)nc3ccccc23)cc1	.	.	14µM*	.	.	i
O=C(CCl)N1c2ccccc2SCC1c1ccccc1 (stereo not given)	-2%	2%	7.9µM*	0%	-1%	i
O=C(Nc1ccccc1C(=O)Nc1ccc(Br)cn1)c1ccccc1Cl	2%[1.84 µM]	1%	20µM*	-12%	-5%	i
CCOC(=O)c1c(C)sc2c1N(C(=O)CCl)c1cc(Cl)ccc1S2	2%	1%	20µM*	-6%	-1%	i
FC(F)(F)c1cccc(N2CCN(c3nc4ccccc4n4cnnc34)CC2)c1	.	.	22µM*	.	.	i
COc1ccc2cc(C(=O)N/N=C/c3sc4ccccc4c3O)ccc2c1	10µM*	?	-11%	-14%	?	i
Nc1nnc(SCc2ccc(F)cc2)s1	0%	-2%	-12%	0%	0%	i
Nc1ccc2c(c1)C=C/C2=C\c1ccccc1	2%	.	.	.	.	.
COc1ccccc1NC(=S)N(Cc1ccccn1)Cc1ccccc1Cl	0%	-1%	19%	7%	2%	i
O=C(c1cnn(-c2ccc(F)cc2)c1-n1cccc1)N1CCN(c2cccc(Cl)c2)CC1	2%	.	13µM*	.	.	i
